This is an account of results in the antibiotic and cytotoxicity screens of Wong et al. (2023).

Among all 39,000 compounds or so, about 3,300 (8.5%) were called active. For the sample, actives were picked, then their nearest neighbours and some compounds at random.

This assay has as its system HepG2. Put plainly: cytotoxicity call (relative viability < 0.9). To be noted: 10 µM.
Consider `C[C@H]1CN([C@@H](C)CO)C(=O)c2cc(C3=CCCC3)cnc2O[C@H]1CN(C)C(=O)c1ccc2c(c1)OCO2`, for which the cytotoxicity call was “active”.
The value for `O=C(C[C@H]1C[C@H]2c3cc(NC(=O)Nc4ccc(C(F)(F)F)cc4)ccc3O[C@H]2[C@@H](CO)O1)NCCc1ccccc1` was “inactive”.
Turning to `C[C@@H]1CN([C@H](C)CO)C(=O)c2cccc(N(C)C)c2O[C@H]1CN(C)S(C)(=O)=O`, the cytotoxicity call is “inactive”.
On to `C[C@@H]1CN([C@@H](C)CO)C(=O)c2cc(NS(=O)(=O)c3cn(C)cn3)ccc2O[C@H]1CN(C)S(C)(=O)=O`, for which the cytotoxicity call is “active”.
On to `Cn1c(=O)[nH]c2nnc(-c3ccccn3)nc2c1=O`, for which the cytotoxicity call was “inactive”.
Regarding `CC(C)NC(=O)Nc1ccc2c(c1)C(=O)N([C@H](C)CO)C[C@H](C)[C@H](CN(C)S(C)(=O)=O)OCCCC[C@H](C)O2`, the cytotoxicity call was “inactive”.
The value for `N[C@H]1CCCC[C@@H]1N1C(=O)CSC1=O` was “inactive”.
`C[C@H](CO)N1C[C@H](C)[C@@H](CN(C)C(=O)Cc2cccnc2)Oc2cc(-c3cncnc3)ccc2S1(=O)=O`: the cytotoxicity call was “inactive”.
The value for `OC[C@H]1O[C@@H](O[C@@H]2[C@@H](O)[C@H](O)[C@H](O[C@@H]3[C@@H](O)[C@H](O)[C@H](O)O[C@@H]3CO)O[C@@H]2CO)[C@@H](O)[C@@H](O)[C@@H]1O` was “inactive”.
The result for `C[C@@H]1CN([C@@H](C)CO)C(=O)c2cc(NC(=O)C3CC3)ccc2O[C@H]1CN(C)Cc1ccc(-c2ccccc2)cc1` reads “inactive”; that for `C[C@@H]1CCCCO[C@H](CN(C)S(=O)(=O)c2cccs2)[C@H](C)CN([C@@H](C)CO)C(=O)c2cc(NC(=O)Nc3ccc(C(F)(F)F)cc3)ccc2O1`, “active”.
The result for `CC(C)NC(=O)N(C)C[C@H]1Oc2ccc(NC(=O)CCN3CCOCC3)cc2C(=O)N([C@H](C)CO)C[C@@H]1C` reads “inactive”; that for `CO[C@@H](CN(C)S(=O)(=O)c1cccc(Cl)c1)[C@@H](C)CN([C@@H](C)CO)S(=O)(=O)c1cccc(Cl)c1`, “inactive”; that for `C[C@H]1CN([C@@H](C)CO)C(=O)c2cccc(NS(=O)(=O)c3ccc(Cl)cc3)c2O[C@@H]1CN(C)Cc1ccc(Cl)c(Cl)c1`, “active”.
With `C[C@@H]1CN([C@@H](C)CO)C(=O)c2cc(NC(=O)CCCCCC(=O)Nc3ccccc3N)ccc2O[C@H]1CN(C)CC1CCCCC1`, the cytotoxicity call is “inactive”.
The value for `O=C(C1=C[C@@H](C2CC2)C[C@@H](OCc2ccc(CO)cc2)O1)N1CCN(Cc2ccc3c(c2)OCO3)CC1` was “inactive”.
For the compound `C[C@@H]1CN([C@@H](C)CO)C(=O)c2cc(NC(=O)Nc3ccccc3)ccc2O[C@@H](C)CCCCO[C@H]1CN(C)C(=O)Nc1ccc(C(F)(F)F)cc1`, the cytotoxicity call was “inactive”.
In the case of `CCc1cccc(NC(=O)O[C@H]2[C@H](OC(=O)Nc3ccccc3-c3ccccc3)[C@H](OC(=O)Nc3ccccc3-c3ccccc3)[C@@H](OC)O[C@@H]2CO)c1`, the cytotoxicity call is “inactive”.
The result for `CCN1CCN(CC(=O)Nc2ccc(-c3cccc4c(=O)cc(N5CCOCC5)oc34)c3sc4ccccc4c23)CC1` reads “active”.
As to `O=C1CN(S(=O)(=O)Cc2ccccc2)C[C@@H]2[C@H](c3ccc(C#Cc4cccc(F)c4)cc3)[C@H](CO)N12`, the cytotoxicity call was “active”.
Take `COc1ccc2c3c([nH]c2c1)[C@H](CO)N(C[C@]13CCN(CC1)C(=O)Nc1cccc(c1)F)C(=O)c1ccc(cc1)F`: the cytotoxicity call was “inactive”.
With `CCN(CC)CCOC(=O)C(c1ccccc1)C1CCCCC1.Cl` (stereo unspecified), the cytotoxicity call is “active”.
Take `COc1ccc(NC(=O)Nc2ccc3c(c2)C(=O)N([C@@H](C)CO)C[C@H](C)[C@H](CN(C)Cc2ccc(Cl)c(Cl)c2)OCCCC[C@@H](C)O3)cc1`: the cytotoxicity call is “inactive”.
The result for `C[C@@H]1CN([C@@H](C)CO)C(=O)c2cc(C#C[C@@H](C)O)cnc2O[C@@H]1CN(C)C(=O)CN1CCOCC1` reads “inactive”; that for `Cc1noc(C)c1S(=O)(=O)Nc1cccc2c1O[C@H](CN(C)Cc1ccc(C(=O)O)cc1)[C@H](C)CN([C@H](C)CO)C2=O`, “active”.
For `COc1ccc([C@@H](NC(=O)C2CCN(CCOc3ccc(Cl)cc3Cl)CC2)c2ccccn2)cc1`, the cytotoxicity call is “inactive”.
The value for `CC(C)(C)OC(=O)N1CCNC(=O)C1` was “inactive”.
Take `CC(C)[Si]1(C(C)C)OCc2cc(-c3ccc(-c4ccc(Cl)c(Cl)c4)o3)nc(-c3ccccc3)c21`: the cytotoxicity call is “inactive”.
The value for `COc1ccc(S(=O)(=O)Nc2ccc3c(c2)CC(=O)N([C@@H](C)CO)C[C@@H](C)[C@H](CN(C)Cc2ccc(Oc4ccccc4)cc2)O3)cc1` was “inactive”; that for `Cc1c(C(=O)O)sc(=O)n1C` was “inactive”.
The value for `C[C@@H]1CCCCO[C@@H](CN(C)Cc2ccc(C(F)(F)F)cc2)[C@H](C)CN([C@@H](C)CO)C(=O)c2cc(NC(=O)c3ccccc3)ccc2O1` was “inactive”.
Regarding `C[C@H]1[C@H](NC(=O)/C(=N\OC(C)(C)C(=O)O)c2csc(N)n2)C(=O)N1S(=O)(=O)O`, the cytotoxicity call is “inactive”.
For `C[C@H](CO)N1C[C@H](C)[C@H](CN(C)C(=O)Nc2cccc3ccccc23)Oc2ccc(NC(=O)CCC(F)(F)F)cc2C1=O`, the cytotoxicity call was “inactive”.
The value for `Nc1cc(-c2ccccc2)ccc1O` was “inactive”.
Consider `CC(C)CN1C[C@H](C(=O)O)CC1=O`, for which the cytotoxicity call is “inactive”.
Take `C[C@H]1CN([C@@H](C)CO)C(=O)c2cc(NC(=O)CCCCCC(=O)Nc3ccccc3N)ccc2O[C@@H]1CN(C)C(=O)Nc1ccc(F)cc1`: the cytotoxicity call was “inactive”.
The result for `CC(C)NC(=O)Nc1ccc2c(c1)C(=O)N([C@H](C)CO)C[C@H](C)[C@@H](CN(C)Cc1ccc(Oc3ccccc3)cc1)O2` reads “inactive”.
The result for `Cc1noc(C)c1NC(=O)Nc1ccc2c(c1)CC(=O)N([C@H](C)CO)C[C@H](C)[C@@H](CN(C)S(=O)(=O)c1cccs1)O2` reads “inactive”.
Turning to `C[C@@H]1CN([C@@H](C)CO)C(=O)c2cc(C#Cc3ccccc3)cnc2O[C@@H]1CN(C)C(=O)CCN1CCCCC1`, the cytotoxicity call is “inactive”.
On to `C[C@]1(C(=O)NCC(F)(F)F)c2ccccc2C(=O)N(Cc2cc(C(F)(F)F)cc(C(F)(F)F)c2)[C@H]1c1ccc(CO)cc1`, for which the cytotoxicity call is “inactive”.
As for `C[C@@H]1O[C@@H](O[C@@H]2[C@@H](O)[C@H](C)O[C@@H](OC[C@H]3O[C@@H](Oc4c(-c5ccc(O)c(O)c5)oc5cc(O)cc(O)c5c4=O)[C@@H](O)[C@@H](O)[C@@H]3O)[C@@H]2O)[C@H](O)[C@H](O)[C@H]1O`, the cytotoxicity call was “inactive”.
For the compound `COc1ccc(S(=O)(=O)Nc2ccc3c(c2)C(=O)N([C@H](C)CO)C[C@@H](C)[C@@H](CN(C)CC2CC2)O3)cc1`, the cytotoxicity call was “inactive”.
As to `C[C@H](CO)N1C[C@H](C)[C@@H](CN(C)Cc2ccc(-c3ccccc3)cc2)Oc2ccc(NC(=O)Cc3cn(C)c4ccccc34)cc2CC1=O`, the cytotoxicity call was “inactive”.
The value for `CC(N)(Cc1cccc(O)c1)C(=O)O` (stereo unspecified) was “inactive”; that for `COc1ccc(cc1)S(=O)(=O)N1C[C@]2(C1)CN([C@H](CO)c1c2c2ccc(cc2n1C)OC)C(=O)CN(C)C` was “active”.
The result for `Cc1ccc(NC(=O)[C@@H]2[C@@H]3CC/C=C\CC/C=C/CC[C@@H]32)cc1C` reads “inactive”; that for `COc1ccc(CN(C)C[C@H]2Oc3ccc(NC(=O)Nc4cccc5ccccc45)cc3C(=O)N([C@H](C)CO)C[C@@H]2C)cc1`, “inactive”; that for `COc1ccc(CN(C)C[C@H]2OCCCC[C@@H](C)Oc3ccc(NC(=O)Nc4cccc5ccccc45)cc3C(=O)N([C@H](C)CO)C[C@H]2C)cc1`, “inactive”.
`Cc1ccc(S(=O)(=O)Nc2ccc3c(c2)C(=O)N([C@@H](C)CO)C[C@@H](C)[C@@H](CN(C)C(=O)Nc2cccc4ccccc24)OCCCC[C@H](C)O3)cc1`: the cytotoxicity call is “inactive”.
`CCOC(=O)c1c[nH][nH]c1=O`: the cytotoxicity call is “inactive”.
The result for `COCC1=C(C(=O)OC(C)OC(=O)OC(C)C)N2C(=O)C(NC(=O)C(=NOC)c3csc(N)n3)C2SC1` (stereo unspecified) reads “inactive”; that for `C[C@H](CO)N1C[C@H](C)[C@@H](CN(C)S(=O)(=O)c2ccccc2)Oc2ccc(NS(=O)(=O)c3ccccc3)cc2C1=O`, “inactive”.
With `CC(C)CC#Cc1ccc2c(c1)O[C@H](CN(C)C(=O)NC1CCCC1)[C@H](C)CN([C@H](C)CO)S2(=O)=O`, the cytotoxicity call is “inactive”.
The result for `CO[C@H]1CN(C)C(=O)c2cc(NC(=O)Nc3cccc(F)c3)ccc2OC[C@H](C)N(C(=O)Nc2c(C)noc2C)C[C@H]1C` reads “inactive”.
The value for `C[C@@H]1CN([C@@H](C)CO)C(=O)c2cc(NC(=O)Nc3ccc(C(F)(F)F)cc3)ccc2O[C@@H]1CN(C)C(=O)Nc1ccc(F)cc1` was “active”; that for `CN1CCN(C(=O)C[C@H]2C[C@H]3c4cc(NS(=O)(=O)c5ccc(F)cc5)ccc4O[C@H]3[C@@H](CO)O2)CC1` was “inactive”.
`O=C(Oc1cccc2cccnc12)c1ccccc1`: the cytotoxicity call is “active”.
The result for `COc1cccc(CNC(=O)C[C@@H]2C=C[C@H](NC(=O)C3CCOCC3)[C@H](CO)O2)c1` reads “inactive”.
The result for `CO[C@@H]1CN(C)C(=O)c2cc(NC(=O)Nc3cccc(F)c3)ccc2OC[C@@H](C)N(C(=O)Nc2c(C)noc2C)C[C@H]1C` reads “inactive”.
The value for `COc1cccc(OC)c1C(=O)O[C@H]1[C@@H]2OC(=O)[C@@H](Cc3ccc4ccccc4c3)C/C=C/C[C@H](Cc3ccc4ccccc4c3)C(=O)O[C@H]2[C@@H](OC)O[C@@H]1CO` was “inactive”; that for `COc1ccc(CCNC(=O)[C@@]2(Sc3ccc(C)cc3)CC(=O)N(Cc3cc(C(F)(F)F)cc(C(F)(F)F)c3)[C@@H]2c2ccc(CO)cc2I)cc1` was “inactive”; that for `C[C@@H]1CCCCO[C@H](CN(C)CC2CCCCC2)[C@H](C)CN([C@H](C)CO)C(=O)c2cc(NC(=O)NC3CCCCC3)ccc2O1` was “active”.
On to `C[C@H](NC(=O)C[C@@H]1C[C@@H]2c3cc(NC(=O)Nc4ccc(C(F)(F)F)cc4)ccc3O[C@@H]2[C@H](CO)O1)c1ccccc1`, for which the cytotoxicity call is “inactive”.
Turning to `C[C@@H]1CN([C@H](C)CO)C(=O)c2cc(NS(=O)(=O)c3ccc(F)cc3)ccc2O[C@@H](C)CCCCO[C@@H]1CN(C)Cc1ccc2c(c1)OCO2`, the cytotoxicity call is “inactive”.
Regarding `C=CCNC(=O)[C@H]1[C@@H]2C(=O)O[C@@H](c3ccccc3)[C@@H](c3ccccc3)N2[C@@H](c2ccccc2OCCO)[C@]12C(=O)Nc1ccc(C#CC3=CCCCC3)cc12`, the cytotoxicity call was “inactive”.
For the compound `COc1ccc(S(=O)(=O)Nc2ccc3c(c2)CC(=O)N([C@H](C)CO)C[C@H](C)[C@H](CN(C)C)O3)cc1`, the cytotoxicity call is “inactive”.
The result for `O=C(C[C@@H]1C=C[C@H](NS(=O)(=O)c2ccccc2)[C@H](CO)O1)NCc1ccncn1` reads “inactive”.
